Reference: PubChem BioAssay (Tox21)
A number with no mark means an inactive call. Calls follow the shape of the full dose curve.

biological target: Thyrotropin-releasing hormone receptor (Homo sapiens) (UniProt P34981); experiment: qHTS assay to identify small molecule agonists of the thyrotropin-releasing hormone receptor (TRHR) signaling pathway (AID 1346891); settings: TRHR-HEK293 calcium fluorescence, agonist mode; series mostly up to 57.6 µM; activation: at the top concentration;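 also: HEK293 cells expressing TRHR with calcium dye readout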
Sequence (P34981 whole entry, looked up): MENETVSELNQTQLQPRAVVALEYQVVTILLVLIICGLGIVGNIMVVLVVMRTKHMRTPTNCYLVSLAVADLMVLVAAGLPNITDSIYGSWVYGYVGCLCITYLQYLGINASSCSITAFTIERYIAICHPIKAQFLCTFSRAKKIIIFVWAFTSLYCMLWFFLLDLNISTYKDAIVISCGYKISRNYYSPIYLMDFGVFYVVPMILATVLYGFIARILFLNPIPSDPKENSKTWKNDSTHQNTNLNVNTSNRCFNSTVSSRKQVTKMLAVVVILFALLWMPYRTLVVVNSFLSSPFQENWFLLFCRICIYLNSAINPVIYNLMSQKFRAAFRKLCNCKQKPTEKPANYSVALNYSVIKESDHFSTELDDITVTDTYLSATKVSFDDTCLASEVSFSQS
Procedure, shortened: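 Kinetic fluorescence (3 min, 1 s intervals) reported intracellular calcium after compound transfer onto TRHR-Hek293 cells pre-loaded with dye for 2 h at 37 °C.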
% is scaled to controls: 0 for no effect and ±100 for the full control effect.

| Structure (SMILES) | activation |
| --- | --- |
| CCC(=O)Nc1ccc(O)cc1 | -0.05% [at 26.5 µM] |
| CC(=O)Oc1cc(C(C)C)c(OCCN(C)C)cc1C | -0.0101% [at 26.5 µM] |
| O=c1[nH]cnc2c1ncn2[C@@H]1O[C@H](CO)[C@@H](O)[C@H]1O | -0.0957% [at 26.5 µM] |
| N#Cc1ccc(C(c2ccc(C#N)cc2)n2cncn2)cc1 | 1.25% [at 26.5 µM] |
| NS(=O)(=O)c1cc(-c2nn[nH]n2)c(NCc2cccs2)cc1Cl | 0.131% [at 26.5 µM] |
| Cc1c(-c2ccccc2)oc2c(C(=O)OCCN3CCCCC3)cccc2c1=O | -1.02% [at 26.5 µM] |
| OCc1ccccc1O | 0.0077% [at 26.5 µM] |
| C[C@@H]1CN(c2c(F)c(F)c3c(=O)c(C(=O)O)cn(C4CC4)c3c2F)C[C@H](C)N1 | 0.0488% [at 11.8 µM] |
| CC(=O)N(CC(O)CN(C(C)=O)c1c(I)c(C(=O)NCC(O)CO)c(I)c(C(=O)NCC(O)CO)c1I)c1c(I)c(C(=O)NCC(O)CO)c(I)c(C(=O)NCC(O)CO)c1I (stereo not drawn) | -0.147% [at 26.5 µM] |
| CC(C)O | -0.17% |
| CN1CCN(c2c(F)cc3c(=O)c(C(=O)O)cn(CCF)c3c2F)CC1 | 0.356% [at 26.5 µM] |
| CN1CCN(c2c(F)cc3c(=O)c(C(=O)O)cn4c3c2SCC4)CC1 | 0.0452% [at 26.5 µM] |
| O=c1[nH]c(=O)n([C@H]2C[C@H](O)[C@@H](CO)O2)cc1C(F)(F)F | -0.191% [at 26.5 µM] |
| Cc1nnc(SCC2=C(C(=O)O)N3C(=O)[C@@H](NC(=O)Cn4cnnn4)[C@H]3SC2)s1 | 0.0113% [at 26.5 µM] |
| CCCCc1ccc2nc(NC(=O)OC)[nH]c2c1 | -0.0031% [at 26.5 µM] |
| Oc1ccccc1C=NCc1ccccc1 | -0.124% [at 26.5 µM] |
| NC/C=C/C(=O)O | -0.243% [at 26.5 µM] |
| COc1ccccc1N1CCN(CCCNc2cc(=O)n(C)c(=O)n2C)CC1 | 0.0527% [at 26.5 µM] |
| CS(=O)(=O)c1ccc([C@@H](O)[C@@H](CF)NC(=O)C(Cl)Cl)cc1 | -0.287% [at 26.5 µM] |

| Structure (SMILES) | activation |
| --- | --- |
| C=CC(C)(O)CC/C=C(\C)CCC=C(C)C (stereo not drawn) | 0.725% |
| Cc1cc(NS(=O)(=O)c2ccc(N)cc2)nc(C)n1 | 0.367% [at 26.5 µM] |
| CCC(=O)O[C@]1(C(=O)SCF)[C@H](C)C[C@H]2[C@@H]3C[C@H](F)C4=CC(=O)C=C[C@]4(C)[C@@]3(F)[C@@H](O)C[C@@]21C | 0.0329% [at 26.5 µM] |
| CC(C)NC[C@@H](O)COc1cccc2ccccc12 | -0.294% [at 26.5 µM] |
| FC(F)(F)C(F)(F)C(F)(F)C(F)(F)C(F)(F)C(F)(F)C(F)(F)C(F)(F)Br | -0.154% [at 26.5 µM] |
| CCN(CC)CC1CCCCN1CC(=O)N1c2ccccc2C(=O)Nc2cccnc21 (stereo not drawn) | 0.0725% [at 26.5 µM] |
| CCN[C@H]1CN(CCCOC)S(=O)(=O)c2sc(S(N)(=O)=O)cc21 | -0.167% [at 26.5 µM] |
| CCCN(CCC)C(=O)C(CCC(=O)O)NC(=O)c1ccccc1 (stereo not drawn) | -0.409% [at 26.5 µM] |
| CCCCN1C[C@H](O)[C@@H](O)[C@H](O)[C@H]1CO | 0.437% [at 26.5 µM] |
| C[C@@H]1CN(c2c(F)c(N)c3c(=O)c(C(=O)O)cn(C4CC4)c3c2F)C[C@H](C)N1 | -0.407% [at 11.8 µM] |
| COc1ccc(S(=O)(=O)Nc2nnc(CC(C)C)s2)cc1 | -1.3% [at 26.5 µM] |
| Cc1c(C(=O)NCCO)[n+](=O)c2ccccc2n1[O-] | 0.0122% [at 26.5 µM] |
| COc1ccccc1OCC(O)COC(N)=O (stereo not drawn) | 0.0933% [at 26.5 µM] |
| CC1(C)S[C@@H]2[C@H](NC(=O)C(C(=O)O)c3ccccc3)C(=O)N2[C@H]1C(=O)O (stereo partly drawn) | 0.074% [at 26.5 µM] |
| CCN(CC)CCNC(=O)COc1ccc(Cl)cc1 | -0.208% [at 26.5 µM] |
| CCOC(=O)[C@H](CCc1ccccc1)N[C@@H](C)C(=O)N1Cc2cc(OC)c(OC)cc2C[C@H]1C(=O)O | -0.0697% [at 26.5 µM] |
| CO[Si](C)(C)OC | 0.153% |
| CO[C@@]1(NC(=O)CSCC#N)C(=O)N2C(C(=O)O)=C(CSc3nnnn3C)CS[C@@H]21 | 0.335% [at 26.5 µM] |
| CCOC(=O)c1ccccc1O | 0.164% [at 26.5 µM] |
